Bioassay records (PubChem BioAssay)
An excerpt weighted towards active compounds, which were near 21% of everything screened.
RORgamma inh: blocks mouse ROR gamma transcriptional activity | P51450 | Drosophila S2 Gal4-RORgamma UAS-luciferase reporter, 20 h | Potency, µM (top dose mostly 53.6 µM), for inactives: top-dose activity change, negative = inhibition, usual class: inhibitors | 310,000 compounds, 5.4% hits | AID 2551; note: potency is the fitted concentration of half-maximal effect; nearly all actives have a fitted effect of over 60% in size
Target sequence (P51450 whole entry, looked up, the tested form may be a part): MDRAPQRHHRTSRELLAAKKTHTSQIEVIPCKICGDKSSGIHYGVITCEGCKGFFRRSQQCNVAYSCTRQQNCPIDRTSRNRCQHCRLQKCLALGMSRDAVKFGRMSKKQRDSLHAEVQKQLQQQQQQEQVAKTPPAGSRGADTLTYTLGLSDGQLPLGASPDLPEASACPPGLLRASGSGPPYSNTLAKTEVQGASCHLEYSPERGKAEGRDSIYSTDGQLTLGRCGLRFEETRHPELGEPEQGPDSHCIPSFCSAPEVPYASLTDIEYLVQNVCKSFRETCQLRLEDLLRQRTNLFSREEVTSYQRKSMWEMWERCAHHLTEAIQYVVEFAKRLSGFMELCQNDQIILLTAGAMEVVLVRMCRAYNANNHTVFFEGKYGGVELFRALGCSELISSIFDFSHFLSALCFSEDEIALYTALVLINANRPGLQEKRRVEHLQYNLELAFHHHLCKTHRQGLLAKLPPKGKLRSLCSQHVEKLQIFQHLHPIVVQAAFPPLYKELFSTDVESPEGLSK
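In this cell-based reporter format, copper sulfate (700 uM final) drives Gal4–ROR gamma fusion expression from a metallothionein promoter in Drosophila Schneider cells; compounds preincubated 1 hr, reporter read after 20 hr at ambient temperature.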
DT40 TDP1 CPT: DT40-hTDP1 cell growth loss with CPT | Potency, µM (top dose mostly 46.2 µM), for inactives: at the highest dose activity change, negative = growth inhibition, usual class: inhibitors | chicken DT40 Tdp1-/-;hTDP1 cells + 20 nM CPT, ATP luminescence, 48 h | 420,000 compounds, 12% hits; note: potency is the fitted concentration of half-maximal effect; nearly all actives have a fitted effect of over 55% in size
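Chicken DT40 Tdp1-/- cells complemented with human TDP1, 400 cells/well, exposed to compounds plus 20 nM camptothecin for at least 48 h at 37 C; viability read as ATP content by CellTiter-Glo luminescence.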
DT40 TDP1 no CPT: qHTS for Inhibitors of human tyrosyl-DNA phosphodiesterase 1 (TDP1): qHTS in cells in absence of CPT; DT40 Tdp1-/- hTDP1 cells, no CPT, ATP luminescence, 48 h; Potency, µM (titrated, usually from 46.2 µM), inactives show at the highest dose activity change, negative = growth inhibition, hits mostly inhibitors; 420,000 compounds, 15% hits; note: potency is the fitted concentration of half-maximal effect; nearly all actives have a fitted effect of over 55% in size
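DT40 Tdp1-/-;hTDP1 cells, no CPT (DMSO vehicle only), 400 cells/well; compounds pin-transferred; ≥48 hr, 37 °C; CellTiter-Glo 30 min RT dark, luminescence read.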
Gal4-VP16 FLuc: counter-screen for ROR gamma inhibitors: Gal4-VP16 reporter; Drosophila S2 Gal4-VP16 UAS-luciferase, luminescence, 20 h; Potency, µM (top dose mostly 53.6 µM), inactives show at the highest dose activity, negative = inhibition, usual class: inhibitors; 310,000 compounds, 3.5% hits; AID 2546;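 note: Gal4-VP16 expression switched on by copper sulfate through the metallothionein promoter; potency is the fitted concentration of half-maximal effect; nearly all actives have a fitted effect of over 50% in size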
ELG1 repair inh: ELG1-dependent DNA repair inhibition. HEK293T ELG1-luciferase reporter, luminescence, 16 h; DNA damage induced by 5-fluorouridine. Potency, µM (doses to about 46.1 µM), inactives show at the top dose activity change, negative = inhibition, usual class: inhibitors. 330,000 compounds, 2.3% hits. AID 504467; note: potency is the fitted concentration of half-maximal effect; nearly all actives have a fitted effect of over 55% in size
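Quantitative HTS, concentration-response format. 2,000 cells/well co-treated with 5-fluorouridine and compound, 16 hr in 5% CO2 at 37 °C; ONE-Glo luminescence read after 30 min.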
IL1B secr inh: inhibitors of inflammasome signaling (IL-1 beta secretion); THP-1 LPS/ATP IL-1B secretion, AlphaLISA, 16 h; stronger effect = lower value; activity change, % at 57.5 µM; 360,000 compounds, 4.7% hits; AID 743279; in the data active = activity change below about -50%; inconclusive = mostly about -30% to -49%
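Secreted IL-1B measured by AlphaLISA bead assay after 16 h compound exposure of THP-1 cells; compounds (final up to 57.5 uM) added 1 h before LPS (250 ng/mL) and ATP (1.25 mM) stimulation; lower signal means less secretion.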
The depositor's hits bear a star; [ ] = another dose, or the depositor's remark. Unless noted, calls come from the whole dose curve; as a rule, active = well fitted curve in the direction sought with a large enough effect; inconclusive = small, poorly fitted or top-dose-only effect, or another doubt; inactive = no such curve, though single readings can be large; an effect the other way counts as inactive or inconclusive. % is set by controls: 0 for no effect and ±100 for the full control effect.

Screening O=C(CSC1CN(C(c2ccccc2)c2ccccc2)C1)N/N=C/c1ccccc1 returned RORgamma inh -0.7%, DT40 TDP1 CPT 16.4µM*, DT40 TDP1 no CPT inconclusive, Gal4-VP16 FLuc -1.1%, ELG1 repair inh -24.6% and IL1B secr inh -22.8.
CCCCNC(=O)C1CCN(S(=O)(=O)c2cc(Br)cc3c2N(C(=O)CC)CC3)CC1 was read as DT40 TDP1 CPT -3.1% and DT40 TDP1 no CPT -23.4%.
Cc1ccc(-n2c(-c3cccc(C)c3)n[nH]c2=S)cc1 was read as RORgamma inh 3.16µM*, DT40 TDP1 CPT -13.2%, DT40 TDP1 no CPT inconclusive, Gal4-VP16 FLuc 7.08µM*, ELG1 repair inh -6.4% and IL1B secr inh 15.2.
`O=C(Nc1cccc([N+](=O)[O-])c1)c1ccccc1` gave RORgamma inh inconclusive, DT40 TDP1 CPT -13.8%, DT40 TDP1 no CPT -1.1%, Gal4-VP16 FLuc 3.4%, ELG1 repair inh -14.3% and IL1B secr inh -13.2.
CC(C)CC(=O)Nc1cc(-c2ccccc2F)nn1-c1ccccc1 was read as DT40 TDP1 CPT 25.9µM* and DT40 TDP1 no CPT 11.6µM*.
Screening CCOC(=O)c1noc2ncnc(Nc3cccc(C(F)(F)F)c3)c12 returned DT40 TDP1 CPT -24.2% and DT40 TDP1 no CPT -24.1%.
For O=C(Nc1ccc(Cl)c(S(=O)(=O)N2CCOCC2)c1)c1cc(-c2ccccn2)nc2ccccc12 the results were RORgamma inh -3.3%, DT40 TDP1 CPT inconclusive, DT40 TDP1 no CPT 23.1µM*, Gal4-VP16 FLuc -17.8%, ELG1 repair inh 18.3µM* and IL1B secr inh inconclusive.
CCN(CC)c1ccc(/C=N/NC(=O)c2ccc([N+](=O)[O-])cc2)cc1 was read as RORgamma inh -13.4%, DT40 TDP1 CPT -12.4%, DT40 TDP1 no CPT -8.2%, Gal4-VP16 FLuc -4.2%, ELG1 repair inh -7.5% and IL1B secr inh 1.4.
For CCOC(=O)c1c(-c2ccccc2)csc1NC(=O)CSc1nc(C)cc(C)n1 the results were RORgamma inh inconclusive, DT40 TDP1 CPT inconclusive, DT40 TDP1 no CPT 23.1µM*, Gal4-VP16 FLuc inconclusive, ELG1 repair inh inconclusive and IL1B secr inh -22.1.
For Cc1ccc(-c2csc3ncnc(SCc4ccc(C(=O)O)cc4)c23)cc1 the results were RORgamma inh 2.82µM*, DT40 TDP1 CPT -12.9%, DT40 TDP1 no CPT -0.5%, Gal4-VP16 FLuc 4.47µM*, ELG1 repair inh -3.5% and IL1B secr inh 1.6.
Screening C[C@H](O)CC(=O)O returned DT40 TDP1 CPT -31.3%, DT40 TDP1 no CPT 3.2%, ELG1 repair inh 7.4% and IL1B secr inh 28.7.
`CCC(C)[C@H]1CN=C(N)N1CC1CCCCC1` (stereo partly specified) gave DT40 TDP1 CPT 2.59µM*, DT40 TDP1 no CPT 2.31µM* and IL1B secr inh -1.4.
N#C/C(=C\c1ccc(Sc2nc3ccccc3[nH]2)o1)c1ccccc1 was read as RORgamma inh -17.6%, DT40 TDP1 CPT inconclusive, DT40 TDP1 no CPT 18.4µM*, Gal4-VP16 FLuc inconclusive, ELG1 repair inh inconclusive and IL1B secr inh -72.9*.
